Data from PubChem BioAssay AID504339 (National Center for Advancing Translational Sciences (NCATS), 2011).
Out of some 390,000 compounds screened, about 17,000 (4.4%) were called active. Inconclusive results (about 8%) are left out. This is one part of a sample in which actives are shown more often than they occur. Values without a mark were called inactive. Calls come from the whole dose curve; as a rule, active = well fitted inhibition curve with a large enough effect; inconclusive = small, poorly fitted or top-dose-only effect; inactive = no such curve, though single readings can be large or run the other way.

target: Lysine-specific demethylase 4A (Homo sapiens) (UniProt O75164); test: qHTS Assay for Inhibitors of JMJD2A-Tudor Domain; settings: AlphaScreen JMJD2A-Tudor / H3K4me3 peptide binding; series mostly up to 114 µM; activity change, negative = inhibition: at the top concentration; note: nearly all actives have a fitted effect of over 50% in size
Source text: JMJD2A is a jumonji-domain-containing lysine demethylase that uses Fe(II) together with 2-OG to effect oxidative demethylation of histones. Methylation is one of many […] modification that affect epigenetic transcription. […] It is proposed that the functions of JmjD2A binding to the histones, is to maintain marks after they are installed and to spread the modifications by […], establishing a self-propagating cycle for rapid methylation over a large area of chromatin. […] Thus, small molecule targeting of the JMJD2A-tudor domain interaction with its target methylhistone mark is expected to enable sophisticated experiments probing the fine regulatory pathways leading to selective demethylation of a given methyllysine locus based on the methylation state of adjacent histone marks. A quantitative high throughput AlphaScreen has been developed to identify small molecule inhibitors based on a protocol published by NCGC and SGC [4].
Although AlphaScreen has significant advantages with its utility in a variety of epigenetic target assays, the primary screening data provided in this deposition should be used with caution due to the prevalence of screening artifacts. The top compound concentration tested was high (>100uM) in this assay, which increases number of actives and potential artifacts. An AlphaScreen counterscreen is highly recommended to be run against any putative actives to eliminate non-specific artifacts. Alternatively, one can use other AlphaScreen assays in PubChem to filter out promiscuous hits.
[1] Lee, J. et al. Distinct binding modes specify the recognition of methylated histone H3K4 and H4K20 by JMJD2A-tudor. Nat Struct Mol Biol. 15(1); 109-11. 2008. PMID: 18084306
[2] Yasgar, et al. Compound Management for Quantitative High-Throughput Screening. JALA. 2008 Apr;13(2):79-89. PMID: 18496600
[3] Inglese, et al. Quantitative high-throughput screening: a titration-based approach that efficiently identifies biological activities in large chemical libraries. Proc Natl Acad Sci. 1;103(31):11473-8. 2006. PMID: 16864780
[4] Quinn et al. A homogeneous method for investigation of methyl-dependent protein-protein interactions in epigenetics. Nucleic Acids Res., 38(2):e11. 2010. PMID: […]
[5] Baell,Holloway. New substructure filters for removal of pan assay interference compounds (PAINS) from screening libraries and for their exclusion in bioassays. J Med Chem. 53(7):2719-40. 2010. PMID: 20131845
NIH Molecular Libraries Probe Production Network [MLPCN]
NIH Chemical Genomics Center [NCGC]
Structural Genomics Consortium (SGC)
To each well of a 1,536w plate, 2ul of JMJD2A-Tudor (final 100nM) and 1ul biotinylated histone peptide methylated at Lys4 [b-H3(1-18)K4me3] (final 50nM) were added in 1x PBS buffer, pH 7.4, containing 0.01% Tween-20, using a nanoliter dispenser. Formation of a protein-peptide complex proceeded at room temperature for 30 min. A Kalypsys pin-tool transferred 23nl of library compound solution in DMSO to each well. Following a 30 min incubation of the protein-peptide complex with compounds at room temperature, a mixture of 40 µg/mL each streptavidin-coated donor and nickel chelate acceptor AlphaScreen beads (final 10 µg/mL) was added in a 1ul dispense for a final volume of 4ul, followed by a brief centrifugation (1000 rpm, 1 min). Plates were incubated protected from the light for 20 min at room temperature. Microplates were then read on an EnVision multilabel plate reader using the 1,536 plate HTS AlphaScreen aperture (excitation time 80 ms, measurement time 240 ms).
% is set by controls: 0 for no effect and ±100 for the full control effect; potency is the fitted concentration of half-maximal effect.

Chain of Lysine-specific demethylase 4A (Homo sapiens) (O75164 whole entry, looked up, the tested form may be a part): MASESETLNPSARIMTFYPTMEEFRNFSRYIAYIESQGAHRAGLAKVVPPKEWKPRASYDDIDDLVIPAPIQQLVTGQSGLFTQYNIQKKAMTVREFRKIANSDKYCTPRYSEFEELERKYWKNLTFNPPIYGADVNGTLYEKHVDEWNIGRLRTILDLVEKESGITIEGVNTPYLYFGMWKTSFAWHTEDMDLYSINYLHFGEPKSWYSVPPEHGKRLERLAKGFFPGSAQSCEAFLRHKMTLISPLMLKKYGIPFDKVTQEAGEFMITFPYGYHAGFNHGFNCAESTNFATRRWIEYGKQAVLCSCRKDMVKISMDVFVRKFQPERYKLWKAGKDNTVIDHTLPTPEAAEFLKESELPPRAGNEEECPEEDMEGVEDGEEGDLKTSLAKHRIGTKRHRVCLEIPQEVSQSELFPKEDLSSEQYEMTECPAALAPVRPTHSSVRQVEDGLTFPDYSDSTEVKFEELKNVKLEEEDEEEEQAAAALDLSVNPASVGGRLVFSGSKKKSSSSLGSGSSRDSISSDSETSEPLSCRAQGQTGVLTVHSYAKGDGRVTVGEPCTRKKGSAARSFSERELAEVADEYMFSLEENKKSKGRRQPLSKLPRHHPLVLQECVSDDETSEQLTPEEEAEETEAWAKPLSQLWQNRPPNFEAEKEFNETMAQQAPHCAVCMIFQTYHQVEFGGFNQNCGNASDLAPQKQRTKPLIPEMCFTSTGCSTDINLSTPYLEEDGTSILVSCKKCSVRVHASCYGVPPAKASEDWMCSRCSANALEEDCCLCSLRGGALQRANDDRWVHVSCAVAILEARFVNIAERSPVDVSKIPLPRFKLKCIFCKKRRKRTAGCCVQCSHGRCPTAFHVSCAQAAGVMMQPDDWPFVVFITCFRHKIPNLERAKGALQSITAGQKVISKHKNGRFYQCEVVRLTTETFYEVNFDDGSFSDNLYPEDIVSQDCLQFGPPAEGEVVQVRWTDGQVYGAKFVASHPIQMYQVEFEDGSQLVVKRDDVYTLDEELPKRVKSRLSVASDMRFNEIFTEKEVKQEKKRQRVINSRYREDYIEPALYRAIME

SMILES | activity change, negative = inhibition [%] | Potency
COc1ccc(-c2nc(Cn3c(=O)cc(C)c4c(C)nn(-c5ccccc5)c43)c(C)o2)cc1OC | -13 | –
COc1ccc(-c2nc3c4ccccc4n(CC(=O)Nc4ccc(C(C)=O)cc4)c(=O)n3n2)cc1 | – | 8.91 µM (active)
CC1CCCN(c2csc3ccc(F)cc3c2=O)C1 (stereo unspecified) | -24 | –
Cc1c(Cl)cccc1NC(=O)C(=O)NCCc1csc2nc(-c3ccccc3F)nn12 | -13.7 | –
CCN1CCN(CCCNC(=O)c2cnn(-c3ccc(C)cc3C)c2C2CCN(C(=O)OC(C)(C)C)CC2)CC1 | -25.9 | –
Oc1ccc(/C=N/N(Cc2ccccc2)c2ccccc2)cc1 | – | 44.7 µM (active)
COc1cccc2c1cc1c(=O)n(CC(=O)N3CCN(c4cccc(Cl)c4)CC3)nc(C)n12 | -10.5 | –
CC(C)CC(=O)N1CCC(O)(CS(=O)(=O)Cc2ccccc2)CC1 | -11.5 | –
CNC(=S)Nc1ccc([N+](=O)[O-])cc1 | -16.7 | –
Cc1cc2c(s1)c1cnn(Cc3cc(F)c(Cl)cc3Cl)c(=O)c1n2C | 6.85 | –
Cc1nc(SCC(=O)NC2CCCC2)[nH]c(=O)c1C | -10.3 | –
CCOC(=O)N1CCC(NC(=O)c2cnn(-c3cccc(C)c3)c2C2CCN(C(=O)OC(C)(C)C)CC2)CC1 | -8.41 | –
Cc1cccc(N2CCN(Cc3c(C)n(C)n(-c4ccccc4)c3=O)CC2)c1C | -8.21 | –
COc1ccc(Cl)cc1-n1c(CCC(=O)O)ccc1-c1ccc(C)cc1 | -35.3 | –
O=C(C1CCN(Cc2ccc(Cl)cc2)CC1)N1CCN(Cc2ccc3c(c2)OCO3)CC1 | – | 2.51 µM (active)
O=C(NCCCN1CCOCC1)c1cc(-c2ccc(Cl)cc2)on1 | -12.8 | –
CC(CN1CCCCC1)c1ccccc1 (stereo unspecified) | – | 3.98 µM (active)
O=C(Nc1ccc2nc(SCC(=O)N3CCCc4ccccc43)sc2c1)c1ccc(F)cc1 | -17.2 | –
COc1ccc(OCc2ccc(-c3nc4ccccc4c(=O)n3N)o2)cc1 | -10.8 | –
COc1cc(OC)c(NC(=O)c2cnc(N3CCCC3)nc2C)cc1Cl | 5.63 | –
COc1ccc(-c2nc(CN3CCC(C(=O)NCCN(CC(C)C)CC(C)C)CC3)c(C)o2)cc1OC | -9.76 | –
CCOc1ccc(/C=C(/C#N)c2nnc(N3CCOCC3)n2-c2ccccc2)cc1OC | -20.7 | –

SMILES | activity change, negative = inhibition [%] | Potency
CCOC(=O)c1c(NC(=O)CCl)sc(C(=O)N(CC)CC)c1C | -2.65 | –
COc1ccc(C2c3c(oc4ccccc4c3=O)C(=O)N2Cc2ccc3c(c2)OCO3)cc1 (stereo unspecified) | -3.78 | –
CCOC(=O)C1CCN(C(=O)CSc2c3c(nc4ccc(Cl)cc24)CCCC3)CC1 | -6.67 | –
CC1CCc2noc(NC(=O)c3ccc([N+](=O)[O-])cc3)c2C1 (stereo unspecified) | -24.3 | –
COc1cccc(CNC(=O)c2ccc3c(c2)sc2nc(-c4cccc(OC)c4)cn23)c1 | 0.987 | –
NNC(=O)CSc1nnc(-c2ccccc2)n1-c1ccccc1 | -15.9 | –
CCOCCCNC(=O)c1ccc2nc(CCc3ccccc3)oc2c1 | -25.6 | –
CC(=O)Nc1ccc(S(=O)(=O)N2CCN(C3CCCCCCC3)CC2)cc1 | -30.2 | –
COc1ccc(NC(=O)c2cnc(Nc3ccc(C)c(Cl)c3)c3ccccc23)cc1OC | 3.07 | –
COc1ccc(C(CCN2CCOCC2)c2c(OC)cc(OC)c3c2OC(=O)CC3c2ccc(OC)cc2)cc1 (stereo unspecified) | – | 35.5 µM (active)
CC(=O)Nc1ccc(NS(=O)(=O)c2ccc3c(c2)NC(=O)CC(=O)N3)cc1 | -12.2 | –
Cc1cc(F)ccc1S(=O)(=O)N1CCCOC1CNC(=O)C(=O)NCCC1=CCCCC1 (stereo unspecified) | -9.67 | –
C#CC(CCN1CCCCC1)(OC)c1ccccc1 (stereo unspecified) | -6.8 | –
Cc1cccc(N2CCN(C(=O)c3oc(=O)c4ccccc4c3-c3ccccc3)CC2)c1C | -28 | –
Cc1ccc(S(=O)(=O)NCC(=O)N2CCN(c3ccccn3)CC2)cc1 | -6.57 | –
Cc1ccc(-c2cn3cc(C)ccc3n2)cc1 | 1.5 | –
CC1=C(C(=O)OCc2ccc(C)cc2)C(c2ccccc2Cl)CC(=O)N1 (stereo unspecified) | -19.2 | –
O=C(O)CCC(=O)N(Cc1ccccc1)Cc1ccccc1 | -17.7 | –
O=C(Cn1cc(SCc2ccccc2)c2ccccc21)N1CCCCC1 | -17.6 | –
COc1ccc(C(=O)CSc2c(C(C)C)cnc3c2c(=O)n(C)c(=O)n3C)cc1 | -18.2 | –
Cc1cc2c(cc1C)NC1(C[C@H]3CCC(=O)N4CC[C@@H](C1)[C@@H]34)C(=NC(C)(C)CC(C)(C)C)N2 (stereo partly specified) | – | 15.8 µM (active)
O=C(Nn1cc(C(=O)N2CCN(c3ccccc3F)CC2)c2ccccc2c1=O)c1cnccn1 | – | 25.1 µM (active)

SMILES | activity change, negative = inhibition [%] | Potency
CCc1c(C)[nH]c(=S)c(C#N)c1C | – | 3.98 µM (active)
O=C(CN1CCSCC1)N/N=C/c1ccc(F)cc1 | – | 3.16 µM (active)
CC(=O)Nc1ccc(S(=O)(=O)N2CCN(c3ccccc3)CC2)cc1 | -21.8 | –
Nn1c(SCC(=O)Nc2nccs2)nncc1=O | – | 28.2 µM (active)
Cc1ccc2c(c1)C1CN(C)CCC1N2S(=O)(=O)c1cccc(F)c1 (stereo unspecified) | -12.8 | –
O=C(CN1CCSCC1)N/N=C/c1ccc(F)cc1F | – | 10 µM (active)
O=C(NCC(c1ccc2c(c1)OCO2)N1CCN(c2ccccc2)CC1)C(=O)Nc1ccccc1F (stereo unspecified) | -30 | –
Cc1cc(/C=C2/SC(=O)N(CC(=O)N3CCCC3)C2=O)c(C)n1C | 69.7 | –
COc1cccc(NC(=O)Nc2ccc3c(c2)N(C)C(=O)c2ccccc2S3)c1 | -24.2 | –
CC(=O)N1CCCc2cc(S(=O)(=O)N3CCC(C(=O)NCc4ccc(C)cc4)CC3)ccc21 | -11.6 | –
O=c1cc(CO)oc(C(Nc2cccc(C(F)(F)F)c2)c2ccccn2)c1O (stereo unspecified) | – | 56.2 µM (active)
CSc1ccc(CNCCN2CCOCC2)cc1 | -23.6 | –
Cc1ccccc1C(=O)N1CCN(c2ccc(NC(=O)c3cccs3)cc2)CC1 | -29.7 | –
COc1cc(/C=C2/C(=O)NN(c3cccc(Cl)c3)C2=O)cc(Br)c1O | – | 44.7 µM (active)
CCCCC(CC)CNC(=O)C1CCN(S(=O)(=O)c2cccc3nsnc23)CC1 (stereo unspecified) | -17.7 | –
Cc1ccc(S(=O)(=O)N2CC(=O)Nc3ccccc32)cc1C | -9.3 | –
CCCC(=O)Nc1cc2nn(-c3ccccc3)nc2cc1C | 1.96 | –
CC(=O)Nc1cccc(OCC(=O)/C=C2\N(C)c3ccccc3C2(C)C)c1 | -26.1 | –
Cc1ccc2cc(CCNC(=O)c3c(-c4ccccc4Cl)noc3C)c(=O)[nH]c2c1 | -5.52 | –
COC(=O)c1cc(NC(=O)CCc2c(C)nc3c4c(C)cc(C)nc4nn3c2C)cc(C(=O)OC)c1 | -13.2 | –
COC(=O)c1ccccc1NC(=O)c1ccc2c(=O)n3c(nc2c1)CCCCC3 | 7.38 | –
Cc1cccnc1NC(=O)CSc1nnc(COc2ccc(C(C)C)cc2)n1C | -4.17 | –
